Source: ChEMBL document CHEMBL3988442, “University of Dundee, Small-Polar-MMV Screening Library” (2021)
The whole screen tested about 48,000 compounds, of which about 13,000 (27%) showed an effect of 50% or more. The list shows a part of the results.

system: Wolbachia pipientis; assay: Anti-Wolbachia Cell-Based Screen; type: functional; design: scale not given: in the data most compounds retested in dose-response had high values; details: 5 µM

Compound	Percent Effect [%]
O=C(O)C(F)(F)F.c1coc(CN2CC[C@H]3O[C@@H](COCC4CC4)CC[C@H]32)c1	103.1
Cc1ccc(C(=O)N2CC(C(N)=O)O[C@H](C)C2)c(C)c1 (some centres not stated)	-8.345
CC(NC(=O)CCCOc1cccc(F)c1)c1ccncc1 (configuration not stated)	-15.4
NC(=O)CN1CCC(C(=O)NCCn2cc(Cl)cn2)CC1	2.042
Cc1cc(-c2nn(C)c(Cl)c2CN2CCC3(CC2)[C@H](O)C[C@@H]3O)no1	0.9032
Cc1nc(N(C)C)nc(C)c1NC(=O)c1ccco1	16.89
COc1cccc(N2CCC(CNc3cc(C)nc4ncnn34)C2)c1 (configuration not stated)	-5.133
CN(C)CC1CN(Cc2cccc(C(=O)N(C)C)c2)CCO1 (configuration not stated)	13.75
Cc1c(Cl)cc(C(=O)NCCc2ncnn2C)cc1Cl	-11.54
Cc1ccc2c(n1)N(Cc1cccnc1)CCN(C(=O)C1CCC1)C2.O=C(O)C(F)(F)F.O=C(O)C(F)(F)F	-8.761
Cc1ccc(N2C[C@H](C(=O)N3CCOCC3)[C@@H]3CCO[C@@H]3C2)nn1	-2.103
O=C(O)C(F)(F)F.O=C(c1ccco1)N1C[C@@H]2[C@@H](C1)OCC(=O)N2Cc1cccnc1	-32.49
CCOc1ncccc1NC(=O)N1CCCC1c1cc(C)no1 (configuration not stated)	4.545
O=C(NC1CCCCC1)c1cc(Br)cnc1N1CCCCC1	116.3
Cc1ccsc1C(Cn1ccnc1-c1ccccc1C(=O)O)N(C)C (configuration not stated)	-13.02
Cc1cc2n(n1)CC(CNCCNC(=O)c1ccc(F)cc1)CN2 (configuration not stated)	-2.749
O=C(O)c1cc(NS(=O)(=O)c2cccc(Cl)c2F)ccc1Cl	-8.503
Cc1c(NC(C)C(C)C)cccc1C(=O)NCc1cnn(C)c1 (configuration not stated)	6.886
COc1cccc2c1OCC(C(=O)N1Cc3ccccc3C1)C2 (configuration not stated)	-46.74
Cc1cc(C2CCCN2Cc2cc(-c3ccco3)on2)on1 (configuration not stated)	-89.63
Cn1ccc(C(=O)N(CC(F)F)c2cccc(Cl)c2)cc1=O	-3.04
CN(C)c1nc(N)nc(CN2CCC(c3nc4ccccc4o3)CC2)n1	-47.21
Cc1ncc(C(=O)Nc2cncnc2N(C)C)c(Cl)c1Cl	-6.041
CN(CCC(O)c1ccccc1)c1cc(C2CC2)ncn1 (configuration not stated)	7.591
CCC1(c2ccc(NS(=O)(=O)c3ccc(Cl)s3)cc2)CCC(=O)NC1=O (configuration not stated)	13.42
Oc1nc(C2CC2)nc2c1nnn2C1CCN(Cc2ccoc2)CC1	197.8
COCC1CN(CC2CC2)Cc2ncn(CC3CC3)c21 (configuration not stated)	123
